Results taken from PubChem BioAssay (EPA / NIEHS).
Where “and” joins values, the source holds several entries; their conditions need not be identical. Equal entries are not always repeated. Records with an inconclusive call do not appear. Where a structure was tested more than once in an assay, its records may differ in their call. Calls of active or inactive are those of the source. Rule for the calls, unless noted: active = hit-call score of the fitted dose curve at least 0.9, where 1 is the maximum; inactive = score below 0.9.

Key:
[1] = biological target: human RAR-related Orphan Receptor beta (RORb), RORB (gene 6096) (UniProt Q92753); assay: ATG_RORb_TRANS: Attagene TRANS-FACTORIAL HepG2 Assay for human RAR-related Orphan Receptor beta (RORb) (AID 2283010; active = hit-call score of the fitted dose curve at least 0.9, where 1 is the maximum)
human RAR-related Orphan Receptor beta (RORb), RORB (gene 6096), sequence (Q92753 whole entry, looked up, the tested form may be a part): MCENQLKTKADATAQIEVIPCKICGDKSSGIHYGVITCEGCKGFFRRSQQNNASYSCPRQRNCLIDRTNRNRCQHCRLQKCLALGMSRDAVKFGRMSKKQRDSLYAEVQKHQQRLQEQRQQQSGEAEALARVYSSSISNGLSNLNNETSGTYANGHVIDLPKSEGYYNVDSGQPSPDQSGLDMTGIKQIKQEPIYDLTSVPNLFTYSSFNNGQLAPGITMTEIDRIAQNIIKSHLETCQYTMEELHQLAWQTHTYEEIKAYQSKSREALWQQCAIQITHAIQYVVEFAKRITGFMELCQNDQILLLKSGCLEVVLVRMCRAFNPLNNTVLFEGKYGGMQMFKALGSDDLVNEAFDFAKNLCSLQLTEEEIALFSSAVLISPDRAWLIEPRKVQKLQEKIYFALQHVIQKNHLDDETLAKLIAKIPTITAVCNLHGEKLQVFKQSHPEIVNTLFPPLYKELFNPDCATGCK
In short: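 HepG2 cells were transiently transfected with multiplexed GAL4-UAS reporter units expressing chimeric nuclear receptor–GAL4 proteins, then dosed for 24 h. Reporter mRNA was quantified by RT-PCR with fluorescent labelling and capillary electrophoresis; gain of signal was fitted relative to DMSO.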

[2] = read-out: E-selectin (Homo sapiens) (UniProt P16581); assay: BSK_3C_Eselectin: BioMAP Diversity Plus: 3C Assay for Eselectin Biomarker Activity (AID 2283015); conditions: primary human endothelial cells (HUVEC); actives raise or lower the signal
In short: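 HUVEC, 3C stimulation; compound exposure 24 h; E-selectin by ELISA; gain- or loss-of-signal fitted bidirectionally vs DMSO baseline.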

[3] = read-out: Interleukin-1 alpha (IL1a), IL1A (gene 3552); assay: BSK_BE3C_IL1a: BioMAP Diversity Plus: BE3C Assay for Interleukin-1 alpha (IL1a) Biomarker Activity (AID 2283016); conditions: primary human bronchial epithelial cells; actives raise or lower the signal
In short: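 Human primary bronchial epithelial cells (BE3C system) were dosed with compound and IL-1a measured by ELISA 24 h later. Activity was fitted bidirectionally against DMSO baseline; cytotoxicity was tracked in parallel cultures by SRB total-protein staining.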

[4] = read-out: Monocyte Chemoattractant Protein-1 (MCP1), CCL2 (gene 6347); assay: BSK_3C_MCP1: BioMAP Diversity Plus: 3C Assay for Monocyte Chemoattractant Protein-1 (MCP1) Biomarker Activity (AID 2283017); conditions: primary human endothelial cells (HUVEC); actives raise or lower the signal
In short: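 HUVEC, 3C system; 24 h chemical exposure; MCP-1 by ELISA; bidirectional curve fit vs DMSO baseline.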

[5] = read-out: Monocyte Chemoattractant Protein-1 (MCP1), CCL2 (gene 6347); assay: BSK_4H_MCP1: BioMAP Diversity Plus: 4H Assay for Monocyte Chemoattractant Protein-1 (MCP1) Biomarker Activity (AID 2283018); conditions: primary human endothelial cells (HUVEC); actives raise or lower the signal
In short: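 Human umbilical vein endothelial cells (4H system) dosed with chemical; MCP-1 measured by ELISA 24 h after dosing. Bidirectional curve fitting against DMSO negative control as baseline; parallel SRB total-protein staining tracks overt cytotoxicity.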

[6] = read-out: Human Leukocyte Antigen - DR isotype (HLADR), HLA-DRA (gene 3122); assay: BSK_3C_HLADR: BioMAP Diversity Plus: 3C Assay for Human Leukocyte Antigen - DR isotype (HLADR) Biomarker Activity (AID 2283019); conditions: primary human endothelial cells (HUVEC); actives raise or lower the signal
In short: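 HUVEC, 3C stimulation, 24 h post-dose; HLA-DR by ELISA; bidirectional curve fit vs DMSO baseline; gain or loss of signal scored.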

[7] = read-out: Interleukin-8 (IL8), CXCL8 (gene 3576); assay: BSK_3C_IL8: BioMAP Diversity Plus: 3C Assay for Interleukin-8 (IL8) Biomarker Activity (AID 2283020); conditions: primary human endothelial cells (HUVEC); actives raise or lower the signal
In short: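 Primary human umbilical vein endothelial cells (3C system) were exposed to test chemical for 24 h, then IL-8 was quantified by ELISA. Responses were fitted bidirectionally against DMSO vehicle as baseline.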

[8] = read-out: Monokine induced gamma interferon (MIG), CXCL9 (gene 4283); assay: BSK_3C_MIG: BioMAP Diversity Plus: 3C Assay for Monokine induced gamma interferon (MIG) Biomarker Activity (AID 2283021); conditions: primary human endothelial cells (HUVEC); actives raise or lower the signal;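 for AC50: MIG protein level measured by immunoassay in the treated endothelial cultures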
In short: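 Primary human umbilical vein endothelial cells in the 3C system were exposed to chemical for 24 h, after which MIG was quantified by ELISA. Activity was fitted bidirectionally against DMSO as negative control and baseline.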

[9] = biological target: human Vitamin D Receptor (VDR), VDR (gene 7421) (UniProt P11473); assay: ATG_VDR_TRANS: Attagene TRANS-FACTORIAL HepG2 Assay for human Vitamin D Receptor (VDR) (AID 2283022; active = hit-call score of the fitted dose curve at least 0.9, where 1 is the maximum)
human Vitamin D Receptor (VDR), VDR (gene 7421), sequence (P11473 whole entry, looked up, the tested form may be a part): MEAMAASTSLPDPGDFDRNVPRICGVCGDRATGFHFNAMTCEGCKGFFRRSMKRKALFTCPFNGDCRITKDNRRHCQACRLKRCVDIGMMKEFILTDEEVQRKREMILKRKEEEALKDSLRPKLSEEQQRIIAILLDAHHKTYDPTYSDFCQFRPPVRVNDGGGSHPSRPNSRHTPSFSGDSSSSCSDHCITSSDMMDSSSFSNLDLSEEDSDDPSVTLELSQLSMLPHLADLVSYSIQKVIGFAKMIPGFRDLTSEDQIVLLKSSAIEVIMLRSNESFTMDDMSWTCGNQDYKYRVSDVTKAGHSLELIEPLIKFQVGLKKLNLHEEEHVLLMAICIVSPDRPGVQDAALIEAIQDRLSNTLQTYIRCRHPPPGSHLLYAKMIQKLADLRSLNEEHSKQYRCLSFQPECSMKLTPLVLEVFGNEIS
In short: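 RT-PCR/capillary electrophoresis read-out of reporter mRNA induction in transiently transfected HepG2; 24 h dosing; chimeric NR-Gal4 (TRANS format); gain-of-signal fit against DMSO baseline.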

[10] = BSK_3C_SRB: Viability Assessment in the BioMAP Diversity Plus: 3C Assay (AID 2283023); conditions: primary human endothelial cells (HUVEC);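 note: cells read 24 h after compound dosing; fitted both ways against DMSO so a hit may be signal rise or drop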
In short: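 HUVEC, 24 h post-dose; 10% TCA fix, 0.1% SRB stain, A560 nm. Bidirectional curve fit vs DMSO negative control.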

[11] = read-out: Matrix Metallopeptidase 1 (MMP1), MMP1 (gene 4312); assay: BSK_BE3C_MMP1: BioMAP Diversity Plus: BE3C Assay for Matrix Metallopeptidase 1 (MMP1) Biomarker Activity (AID 2283024); conditions: primary human bronchial epithelial cells; actives raise or lower the signal
In short: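 Primary human bronchial epithelial cells were dosed with test chemicals, and MMP1 levels were measured by ELISA 24 h later. Data were fitted bidirectionally against DMSO as the negative control and activity baseline.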

[12] = BSK_3C_Vis: BioMAP Diversity Plus: 3C Assay for Morphology Visualization (AID 2283025); conditions: primary human endothelial cells (HUVEC);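 note: fitted both ways so gain or loss versus DMSO counts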
In short: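 Human umbilical vein endothelial cells in the 3C system were imaged by light microscopy 24 h after chemical dosing to record cell morphology. Activity was fitted bidirectionally against DMSO as negative control and baseline; the endpoint serves as a background control.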

[13] = read-out: Pselectin, SELP (gene 6403); assay: BSK_4H_Pselectin: BioMAP Diversity Plus: 4H Assay for Pselectin Biomarker Activity (AID 2283026); conditions: primary human endothelial cells (HUVEC); actives raise or lower the signal
In short: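 Primary human umbilical vein endothelial cells were exposed to test chemical for 24 h, then cell-surface P-selectin was quantified by ELISA. Activity was fitted bidirectionally against DMSO as negative control and baseline.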

[14] = BSK_4H_SRB: Viability Assessment in the BioMAP Diversity Plus: 4H Assay (AID 2283027); conditions: primary human endothelial cells (HUVEC);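 note: cells exposed to compound for 24 h before staining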;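 for AC50: curves fitted both ways versus DMSO so AC50 may be loss or gain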
In short: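 Absorbance at 560 nm of SRB-stained total protein served as the viability read-out in confluent primary human umbilical vein endothelium 24 h after chemical treatment. Curves were fitted bidirectionally against DMSO as negative control.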

[15] = BSK_BE3C_SRB: Viability Assessment in the BioMAP Diversity Plus: BE3C Assay (AID 2283028); conditions: primary human bronchial epithelial cells;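 for AC50: fitted both ways so AC50 may mark signal gain or loss versus DMSO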
In short: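 Primary human bronchial epithelium; chemical dosing, 24 h; 10% TCA fix, 0.1% SRB stain, A560; bidirectional fit vs DMSO baseline.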

[16] = read-out: Thrombomodulin, THBD (gene 7056); assay: BSK_3C_Thrombomodulin: BioMAP Diversity Plus: 3C Assay for Thrombomodulin Biomarker Activity (AID 2283029); conditions: primary human endothelial cells (HUVEC); actives raise or lower the signal
In short: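 Primary human umbilical vein endothelial cells (3C system) were exposed to chemical for 24 h, then thrombomodulin levels were measured by ELISA. Activity was fitted bidirectionally against the DMSO negative control as baseline.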

[17] = read-out: Urokinase-type plasminogen activator receptor (uPAR), PLAUR (gene 5329); assay: BSK_4H_uPAR: BioMAP Diversity Plus: 4H Assay for Urokinase-type plasminogen activator receptor (uPAR) Biomarker Activity (AID 2283030); conditions: primary human endothelial cells (HUVEC); actives raise or lower the signal
In short: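 HUVEC, 24 h post-dose; uPAR by ELISA; bidirectional fit vs DMSO baseline.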

[18] = read-out: Vascular endothelial growth factor receptor 2 (Homo sapiens) (UniProt P35968); assay: BSK_4H_VEGFRII: BioMAP Diversity Plus: 4H Assay for Vascular endothelial growth factor receptor 2 (VEGFR2) Biomarker Activity (AID 2283031); conditions: primary human endothelial cells (HUVEC); actives raise or lower the signal
In short: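 HUVEC (human primary), 4H system; 24 h post-dose; VEGFRII by ELISA; bidirectional curve fit vs DMSO baseline; gain or loss of signal scored.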

[19] = biological target: Retinoic acid receptor RXR-alpha (Homo sapiens) (UniProt P19793); assay: ATG_RXRa_TRANS: Attagene TRANS-FACTORIAL HepG2 Assay for human Retinoid X Receptor alpha (RXRa) (AID 2283012; active = hit-call score of the fitted dose curve at least 0.9, where 1 is the maximum)
Retinoic acid receptor RXR-alpha (Homo sapiens), sequence (P19793 whole entry, looked up, the tested form may be a part): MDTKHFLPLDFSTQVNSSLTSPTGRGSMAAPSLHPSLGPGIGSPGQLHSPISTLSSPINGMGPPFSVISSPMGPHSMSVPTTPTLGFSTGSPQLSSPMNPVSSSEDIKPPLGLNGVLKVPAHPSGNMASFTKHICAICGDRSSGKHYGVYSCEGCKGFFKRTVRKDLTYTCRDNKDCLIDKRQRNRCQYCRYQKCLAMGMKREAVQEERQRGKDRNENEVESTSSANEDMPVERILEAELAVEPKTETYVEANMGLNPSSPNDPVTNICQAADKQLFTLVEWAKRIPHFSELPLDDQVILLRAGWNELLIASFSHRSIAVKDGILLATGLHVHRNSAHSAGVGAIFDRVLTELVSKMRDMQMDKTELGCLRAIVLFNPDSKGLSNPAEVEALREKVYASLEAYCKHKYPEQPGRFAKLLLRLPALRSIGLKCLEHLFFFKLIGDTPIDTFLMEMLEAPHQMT
In short: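 HepG2 cells transiently transfected with multiplexed GAL4-UAS reporter units and chimeric NR-GAL4 fusions, dosed 24 h. Reporter mRNA measured by RT-PCR, FAM labelling, HpaI digestion and capillary electrophoresis; gain-of-signal fitted relative to DMSO baseline.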

Measured: AC50

E-selectin (Homo sapiens), sequence (P16581 whole entry, looked up): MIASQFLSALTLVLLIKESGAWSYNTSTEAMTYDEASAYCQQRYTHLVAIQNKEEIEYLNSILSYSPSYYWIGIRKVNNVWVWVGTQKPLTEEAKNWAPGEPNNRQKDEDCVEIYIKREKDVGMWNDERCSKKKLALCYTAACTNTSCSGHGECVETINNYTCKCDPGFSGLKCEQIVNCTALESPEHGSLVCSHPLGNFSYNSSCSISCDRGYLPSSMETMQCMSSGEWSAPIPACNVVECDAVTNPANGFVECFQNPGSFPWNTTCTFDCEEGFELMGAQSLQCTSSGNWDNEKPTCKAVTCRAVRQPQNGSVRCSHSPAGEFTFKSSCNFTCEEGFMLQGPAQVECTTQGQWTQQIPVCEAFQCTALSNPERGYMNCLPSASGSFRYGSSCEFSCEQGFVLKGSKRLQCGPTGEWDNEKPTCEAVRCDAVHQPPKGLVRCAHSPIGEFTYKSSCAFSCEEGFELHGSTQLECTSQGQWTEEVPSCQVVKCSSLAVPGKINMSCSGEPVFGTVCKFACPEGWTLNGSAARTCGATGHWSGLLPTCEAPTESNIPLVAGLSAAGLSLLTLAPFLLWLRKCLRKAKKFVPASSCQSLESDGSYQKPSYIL

CNC(=S)S
active: [2] 12.8 µM | [6] 20 µM | [10] 13.3 µM | [12] 13.2 µM | [14] 20 µM
not listed: [18] | [19]
inactive: all other assays above

Cc1cc(Cl)ccc1OCC(=O)O
not listed: [9] | [18] | [19]
inactive: all other assays above

COc1cnc(OC)n2nc(NS(=O)(=O)c3c(OCC(F)F)cccc3C(F)(F)F)nc12
inactive: [1] | [2] | [3] | [4] | [5] | [6] | [7] | [8] | [10] | [11] | [12] | [13] | [14] | [15] | [16] | [17] | [18]
active: [7] 0.016 µM

COC(=O)N(OC)c1ccccc1COc1ccn(-c2ccc(Cl)cc2)n1
inactive: [1] | [3] | [8] | [11]
active: [2] 5.33 µM | [4] 19 µM | [5] 7.63 µM | [6] 7.6 µM | [7] 13.5 µM | [12] 13.7 µM | [13] 20 µM | [14] 10.5 µM | [15] 28.1 µM | [16] 3.97 µM | [17] 20 µM

CNC(=O)ON=CC(C)(C)SC
not listed: [9] | [19]
inactive: all other assays above

COC(=O)C=C(C)OP(=O)(OC)OC
not listed: [9] | [10] | [18] | [19]
inactive: all other assays above

CCCCNC(=O)OCC#CI
inactive: [1] | [9] | [16]
active: [2] 31.6 µM and 31.8 µM | [3] 33.7 µM and 29.6 µM | [4] 24.9 µM and 19.2 µM | [5] 26 µM and 14.8 µM | [6] 8.66 µM and 11 µM | [7] 26.2 µM and 28.9 µM | [8] 32.3 µM and 34.4 µM | [11] 32.9 µM | [12] 11.9 µM and 14.4 µM | [13] 12.8 µM and 16.1 µM | [14] 29 µM and 27.9 µM | [15] 21.5 µM and 26.9 µM | [17] 27.9 µM and 25.8 µM

COc1nc(NC(C)C)nc(NC(C)C)n1
active: [16] 0.148 µM
not listed: [10] | [18] | [19]
inactive: all other assays above

COc1ccc(C(c2ccc(OC)cc2)C(Cl)(Cl)Cl)cc1
inactive: [1] | [3] | [8] | [9] | [16] | [17]
active: [2] 25.6 µM | [4] 26.4 µM | [5] 13.3 µM | [6] 25.8 µM | [7] 24.9 µM | [10] 20.1 µM | [11] 6.22 µM | [12] 15.2 µM | [13] 33.4 µM | [14] 26.9 µM | [15] 19.4 µM

CCCN(CCC)c1c([N+](=O)[O-])cc(S(N)(=O)=O)cc1[N+](=O)[O-]
active: [2] 37.1 µM [middle of 4 runs] | [3] 39.6 µM [middle of 4 runs] | [4] 36 µM [middle of 4 runs] | [5] 34.4 µM [middle of 4 runs] | [6] 38.6 µM [middle of 4 runs] | [7] 34.2 µM [middle of 4 runs] | [8] 39 µM and 41.1 µM and 35.7 µM | [9] 61.2 µM | [11] 36 µM [middle of 4 runs] | [12] 41 µM and 41.8 µM and 16.3 µM | [13] 34.2 µM [middle of 4 runs] | [14] 32.3 µM [middle of 4 runs] | [15] 34.3 µM [middle of 4 runs] | [17] 33 µM [middle of 4 runs]
inactive: [1] | [19] | [9] | [16]

CCCCOC(=O)c1ccccc1C(=O)OCCCC
inactive: [1] | [2] | [3] | [4] | [5] | [6] | [7] | [8] | [9] | [11] | [12] | [13] | [14] | [15] | [16] | [17]
active: [5] 26.4 µM
